Data on 6 compounds can be found in PubChem BioAssay (NCATS).

Values without a mark were called inactive. Results filed as inconclusive are left out. Active and inactive are the calls of the source. Unless noted, calls come from the whole dose curve; as a rule, active = well fitted curve in the direction sought with a large enough effect; inconclusive = small, poorly fitted or top-dose-only effect, or another doubt; inactive = no such curve, though single readings can be large; an effect the other way counts as inactive or inconclusive. Where only a bound is given, the exact number is not on record here.

For assay [1], the target named is Cytochrome P450 1A2 (Homo sapiens) (UniProt P05177). The experiment in a line: p450-cyp1a2 (AID 410; calls by dose curve; note: potency is the fitted concentration of half-maximal effect;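 for activity change, negative = inhibition: -100% = full effect of reference inhibitor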). The gist of the method: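 Luminescent readout of luciferin formed from Luciferin-ME by human CYP1A2; data normalized against complete inhibition by 57 uM furafylline. Enzyme 20nM, substrate 100uM at Km, 100mM KPO4 buffer, 60 min reaction at room temperature.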
Chain of Cytochrome P450 1A2 (Homo sapiens) (P05177 whole entry, looked up): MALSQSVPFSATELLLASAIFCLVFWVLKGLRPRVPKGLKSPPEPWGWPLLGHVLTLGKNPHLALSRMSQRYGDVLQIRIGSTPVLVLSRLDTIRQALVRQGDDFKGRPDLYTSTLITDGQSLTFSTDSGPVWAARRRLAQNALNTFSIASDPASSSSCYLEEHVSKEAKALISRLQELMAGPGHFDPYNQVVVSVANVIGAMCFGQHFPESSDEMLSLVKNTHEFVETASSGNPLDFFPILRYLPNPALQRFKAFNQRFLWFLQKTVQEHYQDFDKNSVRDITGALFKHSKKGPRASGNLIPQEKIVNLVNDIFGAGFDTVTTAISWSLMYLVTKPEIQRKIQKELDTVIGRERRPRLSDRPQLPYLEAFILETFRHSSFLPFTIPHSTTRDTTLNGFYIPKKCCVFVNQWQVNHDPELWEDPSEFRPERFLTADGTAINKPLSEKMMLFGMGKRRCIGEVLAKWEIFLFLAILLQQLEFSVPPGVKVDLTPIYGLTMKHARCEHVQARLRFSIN
Assay [2] can be described thus: NFAT Signaling Pathway (AID 444; active = well fitted curve in either direction with a large enough effect, not every such curve was filed as active;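 note: carbachol stimulus at about its EC50 of 1 µM final; % is set by controls: 0 for no effect and ±100 for the full control effect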). The following applies: Jurkat NFAT-bla M1, carbachol, beta-lactamase ratio, 5 h; at 17.2 µM (top of the series) unless noted. In a few lines: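 Jurkat cells with NFAT-driven β-lactamase reporter and co-expressed M1 receptor, stimulated with carbachol (final 1 uM, ~EC50), compound titration, 5 h at 37 °C. CCF4 loaded 1 h at RT; 460/530 nm ratio gave %activity and AC50.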

The nature of assay [3]: Stat Signaling Pathway (AID 446; active = well fitted curve in either direction with a large enough effect, not every such curve was filed as active;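 note: ME-180 cervical cancer cells given 40 pM IL-6 alongside compound; SIE-controlled beta-lactamase reporter measured as 460/530 nm FRET emission ratio; % is set by controls: 0 for no effect and ±100 for the full control effect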). As to conditions: ME-180 SIE beta-lactamase reporter, IL-6 stimulated, 5 h; at 17.2 µM (top of the series) unless noted. The gist of the method:
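ME-180 cells carrying a SIE-driven beta-lactamase reporter are stimulated with 40 pM IL-6 for 5 h at 37C in the presence of compound. The 460/530 nm FRET substrate ratio is read after 2.5 h at RT. Data are normalised to 300 pM IL-6 and to 125 nM JAK inhibitor controls.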

Assay [4] addresses Glucocorticoid receptor (Homo sapiens) (UniProt P04150). Put plainly: GR-GFP Redistribution (AID 450;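 active = compounds whose dose series gives a full or clear partial fitted curve of increased nuclear translocation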; note: potency is the fitted concentration of half-maximal effect).
For assay [5] the target is unchanged. The experiment in a line: GR-EFC Redistribution (AID 451; calls by dose curve; note: potency is the fitted concentration of half-maximal effect). As to conditions: CHO-K1 GR-EFC translocation, beta-gal luminescence, 2 h. In a few lines: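 CHO-K1 cells expressing nuclear EA and GR-ED fragments of b-gal; compounds titrated up to 46 uM final, 2 h at 37 C. GR nuclear translocation read as complemented b-gal luminescence after 1 h RT detection.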
The target in assay [6] is Mitogen-activated protein kinase 10 (Mus musculus) (UniProt Q61831). The experiment in a line: JNK3 AlphaScreen Assay (AID 530; active = well fitted curve in either direction with a large enough effect, not every such curve was filed as active;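 note: kinase came from lysate of stimulated human HepG2 cells; signal reports phosphorylation of biotinylated GST-cJun 1-79 at Ser73 with 10 µM ATP; % is set by controls: 0 for no effect and ±100 for the full control effect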). In a few lines:
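Pre-activated (IL-1β/TNFα) JNK3 in HepG2 lysates phosphorylates biotin-GST-cJun(1-79), 10 uM ATP; anti-phospho-cJun(Ser73) AlphaScreen read at room temperature, pH 7.6 Tris buffer. Compounds pre-incubated 15 min as titrations.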
In general terms: Alpha assays give light when donor and acceptor beads are brought close together.

Assay [7] addresses 3',5'-cyclic-AMP phosphodiesterase 4B (Homo sapiens) (UniProt Q07343). The experiment in a line: qHTS Assay for Inhibitors of PDE-IV (AID 607; active = well fitted activation curve with a large enough effect in the main read-out, with a control signal flat, not every such curve was filed as active; note: % of control where 0% means no effect). The gist of the method:
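HEK293 ACTOne cells with CNG channel (1000/well), endogenous PDE4; membrane potential dye, compounds up to 22.9 uM final. Fluorescence Ex 535/Em 590; RO 20-1724 (100 uM final) as reference.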
A general note: In qHTS, concentration-response curves come from the screen itself.

Assay [8] has as its target Guanine nucleotide-binding protein G(i) subunit alpha-1 (Homo sapiens) (UniProt P63096). Put plainly: qHTS Assay for Inhibitors of RGS12 GoLoco Motif Activity (Green Fluorophore) (AID 879).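 Note: 0% = labeled peptide with Gαi1 and full inhibition = labeled peptide alone without protein; negative values mean loss of peptide binding seen as reduced polarization.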 In a few lines:
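Fluorescence polarization assay: 50 nM Gαi1 with 10 nM FITC-labeled RGS12 GoLoco peptide in 10 mM Tris pH 7.5, 150 mM NaCl, 0.1 mM GDP, 0.05% NP40, 10 min at room temperature with compound.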

For assay [9], the target named is Cytochrome P450 2C9 (Homo sapiens) (UniProt P11712). The experiment in a line: qHTS Assay for Inhibitors and Substrates of Cytochrome P450 2C9 (AID 883). Note: % is set by controls: 0 for no effect and ±100 for the full control effect; nearly all actives have a fitted effect of over 60% in size. In a few lines: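 Human CYP2C9 (10nM) with Luciferin-H at 100uM (its KM) in 25mM KPO4; compound preincubated 10 min at 37C, then NADPH regeneration for 60 min at 37C. Luciferin read by luminescence after detection reagent; normalized to 57uM sulphaphenazole as full inhibition.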
Chain of Cytochrome P450 2C9 (Homo sapiens) (P11712 whole entry, looked up): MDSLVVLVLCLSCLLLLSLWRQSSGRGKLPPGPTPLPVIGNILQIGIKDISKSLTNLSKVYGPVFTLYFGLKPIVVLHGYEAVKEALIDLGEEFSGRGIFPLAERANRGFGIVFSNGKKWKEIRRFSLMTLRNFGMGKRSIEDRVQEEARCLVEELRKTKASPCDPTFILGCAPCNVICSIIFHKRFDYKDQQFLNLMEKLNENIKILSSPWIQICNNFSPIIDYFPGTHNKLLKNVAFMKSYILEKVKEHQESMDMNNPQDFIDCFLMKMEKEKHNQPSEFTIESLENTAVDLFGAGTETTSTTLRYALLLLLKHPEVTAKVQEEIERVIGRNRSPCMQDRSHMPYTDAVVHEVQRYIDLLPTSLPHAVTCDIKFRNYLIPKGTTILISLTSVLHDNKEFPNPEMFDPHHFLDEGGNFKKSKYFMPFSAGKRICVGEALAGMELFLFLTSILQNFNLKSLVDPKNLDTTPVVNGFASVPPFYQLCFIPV

In assay [10] the target is Cytochrome P450 3A4 (Homo sapiens) (UniProt P08684). Put plainly: qHTS Assay for Inhibitors and Substrates of Cytochrome P450 3A4 (AID 884). Note: nearly all actives have a fitted effect of over 50% in size. Note: potency is the fitted concentration of half-maximal effect. The gist of the method: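 20 nM human CYP3A4 with 25 uM Luciferin-PPXE (at KM) in 200 mM KPO4, preincubated 10 min with compound; NADPH regeneration started a 60 min RT reaction. Luciferin detected by luminescence, normalized to 57 uM ketoconazole as full inhibition.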
Chain of Cytochrome P450 3A4 (Homo sapiens) (P08684 whole entry, looked up): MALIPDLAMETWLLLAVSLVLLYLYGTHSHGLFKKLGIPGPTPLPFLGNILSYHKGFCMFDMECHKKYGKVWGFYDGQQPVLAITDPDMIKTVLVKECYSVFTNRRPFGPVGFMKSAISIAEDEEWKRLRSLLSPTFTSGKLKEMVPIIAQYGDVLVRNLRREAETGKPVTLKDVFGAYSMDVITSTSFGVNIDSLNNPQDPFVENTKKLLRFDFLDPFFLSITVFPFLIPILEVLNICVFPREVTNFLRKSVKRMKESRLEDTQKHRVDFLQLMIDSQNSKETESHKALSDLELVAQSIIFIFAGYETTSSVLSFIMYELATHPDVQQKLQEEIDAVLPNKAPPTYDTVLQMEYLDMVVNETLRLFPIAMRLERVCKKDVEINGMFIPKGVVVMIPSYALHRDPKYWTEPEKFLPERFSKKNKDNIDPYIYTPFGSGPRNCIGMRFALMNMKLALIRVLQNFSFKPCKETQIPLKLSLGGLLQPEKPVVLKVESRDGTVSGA

Assay [11] has as its target Cytochrome P450 2D6 (Homo sapiens) (UniProt P10635). Put plainly: qHTS Assay for Inhibitors and Substrates of Cytochrome P450 2D6 (AID 891).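 Note: luciferin methyl ether substrate demethylated by CYP2D6 with NADPH regeneration; % is set by controls: 0 for no effect and ±100 for the full control effect; nearly all actives have a fitted effect of over 60% in size.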 In a few lines:
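Human CYP2D6 (5 nM) with 30 uM Luciferin-ME EGE (at Km) in 100 mM KPO4, compound preincubated 10 min, then NADPH regeneration system for 60 min at room temperature. Luciferin read by luminescence; normalized to 1.43 uM quinidine.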

Assay [12] deals with Muscarinic acetylcholine receptor M1 (Rattus norvegicus) (UniProt P08482). Put plainly: qHTS Assay for Antagonists of Acetylcholine Muscarinic M1 Receptor: Measurement of IP-One Response (AID 944). Note: nearly all actives have a fitted effect of over 75% in size. The gist of the method: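 M1-CHO (rat), 2000 cells/well, overnight recovery; cpd 10 min; carbachol EC80 (200 nM), 30 min, HEPES buffer + 50 mM LiCl pH 7.4; IP-One HTRF, Ex 337, Em 620/665 nm.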

Assay [13] concerns the target Pyruvate kinase (Leishmania mexicana) (UniProt Q27686). The experiment in a line: qHTS Validation Assay for Inhibitors of Leishmania Mexicana Pyruvate Kinase (AID 945).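 For activity change, negative = inhibition: 0% = DMSO only neutral control wells.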 Note: potency is the fitted concentration of half-maximal effect. In a few lines:
(§1)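 Mutant LmPYK (E451W), 0.2 nM, plus 0.5 mM PEP and 0.1 mM ADP in 50 mM imidazole pH 7.2 containing 0.01% Tween 20 and 0.05% BSA. Incubated 1 h at room temperature; luminescence via PKLight, normalized to DMSO.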

In assay [14] the target is Pyruvate kinase PKM (Homo sapiens) (UniProt P14618). Put plainly: qHTS Assay for Inhibitors of Human Muscle Pyruvate Kinase (AID 958). In a few lines: (§2)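 Purified human PKM2 (0.1 nM) with 0.5 mM PEP (Km) and 0.1 mM ADP in 50 mM imidazole pH 7.2, KCl, MgCl2, 1 h at room temperature; ATP formed read by coupled luciferase luminescence. Normalized to no-enzyme/110 uM thiadiazolimine inhibition; 0.3 nM enzyme column for activation.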
Chain of Pyruvate kinase PKM (Homo sapiens) (P14618 whole entry, looked up): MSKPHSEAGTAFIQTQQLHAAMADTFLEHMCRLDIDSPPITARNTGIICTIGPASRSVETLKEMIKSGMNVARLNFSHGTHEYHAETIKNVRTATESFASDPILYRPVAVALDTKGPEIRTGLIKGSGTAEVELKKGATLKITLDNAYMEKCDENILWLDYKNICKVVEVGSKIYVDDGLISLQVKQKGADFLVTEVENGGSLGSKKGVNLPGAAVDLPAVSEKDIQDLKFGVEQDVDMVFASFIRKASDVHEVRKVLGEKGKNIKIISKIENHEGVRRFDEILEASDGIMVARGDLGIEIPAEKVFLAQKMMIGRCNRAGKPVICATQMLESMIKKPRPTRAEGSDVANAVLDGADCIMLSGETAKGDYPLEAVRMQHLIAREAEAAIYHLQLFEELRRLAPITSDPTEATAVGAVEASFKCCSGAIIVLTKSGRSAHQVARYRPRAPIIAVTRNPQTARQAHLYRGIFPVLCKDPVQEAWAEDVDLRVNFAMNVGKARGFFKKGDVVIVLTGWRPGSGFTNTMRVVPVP

Assay [15] addresses Pyruvate kinase (Leishmania mexicana) (UniProt Q27686). The experiment in a line: qHTS Validation Assay for Activators of Leishmania Mexicana Pyruvate Kinase (AID 959). In a few lines: as §1
The target of assay [16] is Alpha-galactosidase A (Homo sapiens) (UniProt P06280). The experiment in a line: Counterscreen for Glucocerebrosidase Inhibitors: qHTS Assay for Human alpha-Galactosidase at pH 4.5 (AID 992). Note: 0% is about no effect. The gist of the method: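 Human enzyme (2 nM) with 80 uM 4-methylumbelliferyl alpha-D-galactopyranoside in 50 mM citric acid, 0.005% Tween-20, pH 4.5, 20 min at room temperature. Compounds 0.7 nM–77 uM; fluorescence Ex 365/Em 440 after pH 10 stop; AC50 from Hill fits.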
Chain of Alpha-galactosidase A (Homo sapiens) (P06280 whole entry, looked up): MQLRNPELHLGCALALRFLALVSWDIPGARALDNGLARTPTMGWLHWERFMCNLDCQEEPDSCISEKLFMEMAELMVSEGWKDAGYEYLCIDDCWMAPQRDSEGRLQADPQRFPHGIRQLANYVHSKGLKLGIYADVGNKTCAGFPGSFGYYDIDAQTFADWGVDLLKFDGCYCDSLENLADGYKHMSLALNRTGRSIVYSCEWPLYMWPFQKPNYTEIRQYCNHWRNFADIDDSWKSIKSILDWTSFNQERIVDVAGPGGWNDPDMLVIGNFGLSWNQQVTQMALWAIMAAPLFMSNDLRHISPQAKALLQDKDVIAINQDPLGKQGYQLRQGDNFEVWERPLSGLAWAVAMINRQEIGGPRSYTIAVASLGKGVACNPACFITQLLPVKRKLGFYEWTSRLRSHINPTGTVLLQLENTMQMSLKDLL
A general note: A counterscreen serves to expose hits that act by an unwanted route or on another target.

Assay [17] deals with alpha-glucosidase (Oryza sativa, rice) (UniProt Q653V4). The experiment in a line: Counterscreen for Glucocerebrosidase Inhibitors: qHTS Assay for Rice alpha-Glucosidase at pH 5.0 (AID 997).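 Note: 0% = full activity with enzyme and -100% = basal without enzyme.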 The gist of the method:
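Rice alpha-glucosidase (4 nM final) with 400 uM 4-methylumbelliferyl-alpha-D-glucopyranoside in citrate buffer pH 5.0, 20 min at room temperature, stopped at pH 10; fluorescence 365/440 nm, compounds 0.7 nM–77 uM, AC50 from Hill fits.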

Assay [18] is described as follows: AP1 Signaling Pathway (AID 357; active = well fitted curve in either direction with a large enough effect, not every such curve was filed as active;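 note: ME-180 reporter cells stimulated with EGF at its EC50 level; % is set by controls: 0 for no effect and ±100 for the full control effect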). The following applies: ME-180 AP-1-bla reporter, EGF-induced, beta-lactamase ratio, 5 h; at 17.2 µM (top of the series) unless noted. In a few lines:
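Read-out was the 460nm/530nm emission ratio (excitation 405nm) after CCF4 loading for 2.5 hours at room temperature. Cells carried an AP-1-driven beta-lactamase reporter, were stimulated with EC50 EGF plus compound for 5 hours, and AC50 values came from titrations.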

Assay [19] addresses Cytochrome P450 3A4 (Homo sapiens) (UniProt P08684). The experiment in a line: qHTS Assay for Activators of Cytochrome P450 3A4 (AID 885). Note: nearly all actives have a fitted effect of over 65% in size. The gist of the method: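 Human CYP3A4 (20 nM) with Luciferin-PPXE at 25 uM (its KM) in 200 mM KPO4; 10 min compound preincubation, then NADPH regeneration and 60 min reaction at RT. Luciferin read by luminescence; normalized to 57 uM ketoconazole full inhibition.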

The target in assay [20] is Pyruvate kinase PKM (Homo sapiens) (UniProt P14618). The experiment in a line: qHTS Assay for Activators of Human Muscle Pyruvate Kinase (AID 954; active = well fitted curve in the direction sought with a large enough effect, not every such curve was filed as active;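 note: 0% = uninhibited enzyme and -100% = no enzyme or full thiadiazolimine inhibition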). The gist of the method:
as §2

The target of assay [21] is Cytochrome P450 2C19 (Homo sapiens) (UniProt P33261). Put plainly: qHTS Assay for Inhibitors and Substrates of Cytochrome P450 2C19 (AID 899). Note: potency is the fitted concentration of half-maximal effect; nearly all actives have a fitted effect of over 60% in size. The gist of the method:
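5 nM human CYP2C19 with 10uM Luciferin-H EGE (at KM) in 50mM KPO4, compound preincubated 10 min at 37C, then NADPH regeneration for 60 min at 37C. Luciferin read by luminescence after detection reagent; normalized to 57uM ketoconazole as full inhibition.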

Assay [22] is described as follows: qHTS Assay for Identification of Small Molecule Agonists for Thrombopoietin (TPO) Signaling Pathway (AID 917). Note: potency is the fitted concentration of half-maximal effect. The gist of the method: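 Activators of TPO signaling were sought in murine Ba/F3 cells transfected with the human receptor, using a luciferase gene driven by the Glycoprotein IIb promoter; 24-hr compound exposure at 37 C alongside 26 pM TPO, in IL-3-free medium.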

A short description of assay [23]: qHTS Assay for Identification of Small Molecule Agonists for NFkB Signaling Pathway (AID 928; calls by dose curve). As to conditions: NFkB beta-lactamase reporter cells, blue/green ratio. The gist of the method: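 ME-180 NFkB-bla cells carry a beta-lactamase reporter under an NFkB response element. Compound plus 10 pM TNF alpha (final) was applied for 5 hrs at 37 C. After 2 hrs with LiveBLAzer substrate, 460/530 nm emission was read at 405 nm excitation.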

Chain of Glucocorticoid receptor (Homo sapiens) (P04150 whole entry, looked up, the tested form may be a part): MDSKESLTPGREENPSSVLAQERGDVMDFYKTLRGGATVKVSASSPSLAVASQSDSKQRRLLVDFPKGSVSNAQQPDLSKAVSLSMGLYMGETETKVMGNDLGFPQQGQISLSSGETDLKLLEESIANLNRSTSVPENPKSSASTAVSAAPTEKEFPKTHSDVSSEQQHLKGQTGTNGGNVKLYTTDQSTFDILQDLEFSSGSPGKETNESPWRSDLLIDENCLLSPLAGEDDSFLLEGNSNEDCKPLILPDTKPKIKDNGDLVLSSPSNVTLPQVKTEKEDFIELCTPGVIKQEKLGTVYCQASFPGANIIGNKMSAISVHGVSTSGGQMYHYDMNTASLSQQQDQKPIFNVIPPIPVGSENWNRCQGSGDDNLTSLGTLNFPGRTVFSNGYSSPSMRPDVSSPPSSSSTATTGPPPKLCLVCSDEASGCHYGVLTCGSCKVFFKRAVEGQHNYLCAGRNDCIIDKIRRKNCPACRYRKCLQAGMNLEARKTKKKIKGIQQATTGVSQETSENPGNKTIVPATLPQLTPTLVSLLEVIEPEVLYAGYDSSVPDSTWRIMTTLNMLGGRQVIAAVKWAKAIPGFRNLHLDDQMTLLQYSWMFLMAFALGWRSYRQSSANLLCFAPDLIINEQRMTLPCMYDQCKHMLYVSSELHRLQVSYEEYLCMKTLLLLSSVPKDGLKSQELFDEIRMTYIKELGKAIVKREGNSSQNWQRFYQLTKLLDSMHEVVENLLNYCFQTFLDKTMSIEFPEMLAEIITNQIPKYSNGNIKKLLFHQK
Chain of Pyruvate kinase (Leishmania mexicana) (Q27686 2-499 E452W): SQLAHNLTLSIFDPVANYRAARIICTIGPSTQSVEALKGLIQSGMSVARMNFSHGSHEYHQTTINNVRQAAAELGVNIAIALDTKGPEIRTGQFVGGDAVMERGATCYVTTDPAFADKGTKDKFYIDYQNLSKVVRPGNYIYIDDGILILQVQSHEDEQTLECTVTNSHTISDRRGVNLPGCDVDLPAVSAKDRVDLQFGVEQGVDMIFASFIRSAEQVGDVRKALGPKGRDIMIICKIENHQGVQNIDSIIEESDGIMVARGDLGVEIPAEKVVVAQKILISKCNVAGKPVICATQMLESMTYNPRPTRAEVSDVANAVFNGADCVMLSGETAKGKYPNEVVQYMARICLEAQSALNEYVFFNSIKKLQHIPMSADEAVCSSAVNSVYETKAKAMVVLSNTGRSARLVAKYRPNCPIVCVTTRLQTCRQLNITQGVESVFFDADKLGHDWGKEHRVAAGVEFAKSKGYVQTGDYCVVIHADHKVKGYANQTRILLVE
Chain of 3',5'-cyclic-AMP phosphodiesterase 4B (Homo sapiens) (Q07343 whole entry, looked up): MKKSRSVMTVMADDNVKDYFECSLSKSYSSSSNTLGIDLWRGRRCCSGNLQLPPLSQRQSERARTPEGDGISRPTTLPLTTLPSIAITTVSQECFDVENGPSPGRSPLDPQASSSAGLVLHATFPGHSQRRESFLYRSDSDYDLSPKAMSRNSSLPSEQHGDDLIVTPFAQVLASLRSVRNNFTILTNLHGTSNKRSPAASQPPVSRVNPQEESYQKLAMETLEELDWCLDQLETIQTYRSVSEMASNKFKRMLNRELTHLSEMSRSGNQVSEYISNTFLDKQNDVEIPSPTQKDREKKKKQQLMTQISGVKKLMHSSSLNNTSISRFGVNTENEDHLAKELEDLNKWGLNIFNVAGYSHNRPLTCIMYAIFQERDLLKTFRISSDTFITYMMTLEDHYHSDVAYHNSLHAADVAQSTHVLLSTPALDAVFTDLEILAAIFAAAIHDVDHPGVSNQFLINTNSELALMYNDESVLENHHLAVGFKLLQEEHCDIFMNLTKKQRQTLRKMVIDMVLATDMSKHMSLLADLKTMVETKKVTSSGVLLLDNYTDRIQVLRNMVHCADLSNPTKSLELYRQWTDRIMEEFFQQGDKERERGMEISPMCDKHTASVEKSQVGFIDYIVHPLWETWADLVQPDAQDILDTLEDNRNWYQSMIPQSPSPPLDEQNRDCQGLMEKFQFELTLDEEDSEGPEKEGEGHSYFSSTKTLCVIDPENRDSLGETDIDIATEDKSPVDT
Chain of Guanine nucleotide-binding protein G(i) subunit alpha-1 (Homo sapiens) (P63096 whole entry, looked up): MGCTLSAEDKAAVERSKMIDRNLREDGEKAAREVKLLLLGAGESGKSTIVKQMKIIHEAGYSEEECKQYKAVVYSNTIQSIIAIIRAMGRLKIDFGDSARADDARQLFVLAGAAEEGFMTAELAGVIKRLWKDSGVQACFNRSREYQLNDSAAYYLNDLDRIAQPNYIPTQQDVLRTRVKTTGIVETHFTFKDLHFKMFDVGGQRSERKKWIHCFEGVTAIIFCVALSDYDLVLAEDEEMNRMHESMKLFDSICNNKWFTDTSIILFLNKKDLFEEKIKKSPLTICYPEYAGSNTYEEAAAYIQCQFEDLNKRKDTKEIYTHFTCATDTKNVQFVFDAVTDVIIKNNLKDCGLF

Turning to `Nc1ncnc2c1ncn2[C@@H]1O[C@@H](COP(=O)(O)OP(=O)(O)OP(=O)(O)OP(=O)(O)OC[C@@H]2O[C@@H](n3cnc4c(N)ncnc43)[C@@H](O)[C@H]2O)[C@H](O)[C@@H]1O`, the Potency result in assay [1], in [6], in [7], in assay [9], in assay [10] and in [11] was “inactive” each time. For the same compound, the Potency entry in [12], in [13] and in assay [14] was “inactive” throughout. Besides, in assay [2], the activity change, negative = inhibition was -0.343% [at 38 µM]. In addition, the activity, negative = inhibition in assay [3] was 32% [at 38 µM]. The Potency was greater than 46 µM in assay [4], greater than 46 µM in assay [5] and 12.6 µM (active) in assay [15]. For the same compound, the outcome in assay [8], in assay [16] and in [17] was inactive.

As to `CCOc1ccc2c(ccc(/C=C\c3cc(C)c4cccnc4c3O)[n+]2C)c1`, the activity change, negative = inhibition in assay [18] was -9.14% [at 7.69 µM]. For the same compound, the Potency in [4] was greater than 46 µM; in [5], greater than 9.22 µM. Moreover, the Potency entry in assay [7] is “inactive”.

For the compound `CCc1cccc2c(-c3ccccc3)c3c(nc12)OCC3`, the Potency in assay [1] was 0.316 µM (active).

Consider `Oc1cc(O)cc(/C=C\c2ccc(O)c(O)c2)c1`, for which the Potency was 5.01 µM (active) in [1]; greater than 46 µM in assay [4]; greater than 46 µM in assay [5]; 1.26 µM (active) in [13]; 2.51 µM (active) in [14]. Moreover, in assay [2], the activity change, negative = inhibition was 5.18% [at 38 µM]. The Potency entry in [6], in assay [7], in [19] and in assay [15] was “inactive” in each case. In addition, the call in assay [20], in assay [16] and in assay [17] was inactive.

In the case of `COc1ccc(NC(=O)/C=C\c2ccc(Cl)cc2)cc1`, the Potency was 5.01 µM (active) in assay [1]; greater than 46 µM in [4]; greater than 46 µM in [5]; 25.1 µM (active) in assay [10]; 3.98 µM (active) in assay [21]; 0.316 µM (active) in [22]. For the same compound, the Potency in [23] is 1.41 µM (active); in assay [13], 10 µM (active); in assay [14], 15.8 µM (active). Also, the activity change, negative = inhibition in assay [2] is -10.1% [at 38 µM]. Further, the Potency result in assay [7], in assay [9], in assay [19] and in assay [15] was “inactive” in each case. Also, the compound was called inactive in [8], in assay [20], in assay [16] and in assay [17].

Consider `CC(C)(C)c1nnc2sc(SCC(=O)c3ccccc3)nn2c1=O`, for which the activity change, negative = inhibition in assay [18] is 2.49%. In assay [4], the Potency is greater than 20.6 µM.
